IL1B secr inh = qHTS for Inhibitors of Inflammasome Signaling: IL-1-beta AlphaLISA Primary Screen; activity change, % at 57.5 µM; THP-1 LPS/ATP IL-1B secretion, AlphaLISA, 16 h; hits give low values; 360,000 tested, 4.7% active; in the data active = activity change below about -50%; inconclusive = mostly about -30% to -49%
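THP-1 cells pretreated 1 hr with compounds (up to 57.5 uM final), then stimulated with LPS (250 ng/mL final) plus ATP (1.25 mM final); secreted IL-1B measured by AlphaLISA after 16 hr, decreased signal indicating inhibition.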
Gal4-VP16 FLuc = VP16 counterscreen qHTS for inhibitors of ROR gamma transcriptional activity; Drosophila S2 Gal4-VP16 UAS-luciferase, luminescence, 20 h; Potency, µM (highest dose often 53.6 µM), actives largely listed as inhibitors; 310,000 tested, 3.5% active;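 note: Gal4-VP16 expression switched on by copper sulfate through the metallothionein promoter; nearly all actives have a fitted effect of over 50% in size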
DT40 TDP1 no CPT = qHTS for Inhibitors of human tyrosyl-DNA phosphodiesterase 1 (TDP1): qHTS in cells in absence of CPT. Potency, µM (top dose mostly 46.2 µM), most hits filed as inhibitors. 420,000 tested, 15% active. DT40 Tdp1-/- hTDP1 cells, no CPT, ATP luminescence, 48 h. AID 686978, 2013; note: nearly all actives have a fitted effect of over 55% in size
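Compound effects on proliferation are scored in DT40 Tdp1-/-;hTDP1 cells in the absence of CPT. ATP levels (CellTiter-Glo luminescence) are recorded after a ≥48 hr, 37 °C incubation.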
RORg inh = qHTS for inhibitors of ROR gamma transcriptional activity; 310,000 tested, 5.4% active; Drosophila S2 Gal4-RORgamma UAS-luciferase reporter, 20 h; Nuclear receptor ROR-gamma (Mus musculus), P51450; Potency, µM (highest dose often 53.6 µM), most hits filed as inhibitors; note: nearly all actives have a fitted effect of over 60% in size
Target sequence (P51450 whole entry, looked up, the tested form may be a part): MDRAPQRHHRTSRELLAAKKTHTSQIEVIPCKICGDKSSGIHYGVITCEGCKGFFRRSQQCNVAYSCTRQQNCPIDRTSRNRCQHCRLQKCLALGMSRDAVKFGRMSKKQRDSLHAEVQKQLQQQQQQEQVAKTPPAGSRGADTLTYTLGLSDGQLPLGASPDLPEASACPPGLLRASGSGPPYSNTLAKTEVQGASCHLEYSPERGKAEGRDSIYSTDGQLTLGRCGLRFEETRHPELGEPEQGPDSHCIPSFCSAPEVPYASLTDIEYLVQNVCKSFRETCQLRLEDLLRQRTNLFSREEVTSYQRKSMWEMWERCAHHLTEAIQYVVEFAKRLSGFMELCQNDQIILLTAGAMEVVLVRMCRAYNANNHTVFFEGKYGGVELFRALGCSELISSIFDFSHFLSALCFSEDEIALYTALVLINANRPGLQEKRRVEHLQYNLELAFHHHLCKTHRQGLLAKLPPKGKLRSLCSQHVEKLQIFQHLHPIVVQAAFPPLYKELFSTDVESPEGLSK
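Stable Schneider cell line, Gal4 DNA-binding domain fused to ROR gamma, UAS-luciferase. Cmpd 1 hr RT → CuSO4 700 uM final → 20 hr RT → luciferase reagent 10 min → luminescence.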
DT40 TDP1 CPT = qHTS for Inhibitors of human tyrosyl-DNA phosphodiesterase 1 (TDP1): qHTS in cells in presence of CPT. chicken DT40 Tdp1-/-;hTDP1 cells + 20 nM CPT, ATP luminescence, 48 h. 420,000 tested, 12% active. Potency, µM (series often up to 46.2 µM), usual class: inhibitors; note: nearly all actives have a fitted effect of over 55% in size
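Cell growth measured by CellTiter-Glo luminescence after a minimum 48 h, 37 C compound exposure with 20 nM CPT in Tdp1-knockout DT40 cells stably expressing hTDP1, seeded 400/well; qHTS titration format.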
LDHA inh = qHTS assay for inhibitors of human lactate dehydrogenase | L-lactate dehydrogenase A chain (Homo sapiens), P00338 | purified LDHA, NADH/diaphorase-resazurin fluorescence; hits give low values | activity change, % (values are at about 110 or 230 µM) | 480,000 tested, 0.15% active; in the data active = activity change below about -30%; inconclusive = mostly about -25% to -30%
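Human LDH5 at 2 nM final in Tris HCl pH 7.4 with 0.06 mM NADH and 0.2 mM pyruvate, reacted 5 minutes at room temperature. Remaining NADH coupled via diaphorase/resazurin; resorufin fluorescence read at 0 and 20 minutes, normalized to enzyme-free and DMSO wells.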
Each line names hits and unclear results; the compound was inactive in the other large screens. This is a sample that favours compounds with a hit; in the whole collection about 18% have one here. Unless noted, calls come from the whole dose curve; as a rule, active = well fitted curve in the direction sought with a large enough effect; inconclusive = small, poorly fitted or top-dose-only effect, or another doubt; inactive = no such curve, though single readings can be large; an effect the other way counts as inactive or inconclusive.

COc1ccc(-c2ccc(C(=O)N3CCN(C)CC3)c3occc23)c(C)c1	DT40 TDP1 no CPT 6.5µM, DT40 TDP1 CPT 15µM (no result: Gal4-VP16 FLuc, RORg inh)
Cc1ccc(NC(=O)C2CCCN(S(=O)(=O)c3c(C)noc3/C=C/N(C)C)C2)cc1F (stereo unspecified)	DT40 TDP1 no CPT 18.4µM, DT40 TDP1 CPT inconclusive
Cc1cc(NC(=O)CS(=O)(=O)c2cn(Cc3cccc(F)c3)c3ccccc23)no1	IL1B secr inh -55, DT40 TDP1 no CPT inconclusive, DT40 TDP1 CPT inconclusive
CCOC(=O)COc1ccc(S(=O)(=O)c2ccc(OCC(=O)OCC)cc2)cc1	IL1B secr inh -92
CCOC(=O)/C(=N\Nc1cccc(Cl)c1)Sc1nnc(-c2ccc(OC)cc2)n1C	Gal4-VP16 FLuc 11.2µM, RORg inh 3.55µM
CCOC(=O)c1c(-c2ccc(OC)c(OC)c2)csc1NC(=O)c1ccccc1F	none (no result: IL1B secr inh, Gal4-VP16 FLuc, RORg inh)
O=C(CSc1n[nH]c(-c2cc(Br)ccc2O)n1)N1CCOCC1	none (no result: IL1B secr inh, Gal4-VP16 FLuc, DT40 TDP1 no CPT, RORg inh, DT40 TDP1 CPT)
Cc1oc2ccc(O)c(CN(C)Cc3ccccc3)c2c1C(=O)Nc1ccccc1	DT40 TDP1 no CPT 8.2µM, DT40 TDP1 CPT 9.2µM (no result: IL1B secr inh, Gal4-VP16 FLuc, RORg inh)
COc1ccc(-c2nc3ccccc3c(=O)n2CCOc2ccccc2OC)cc1	none (no result: IL1B secr inh, Gal4-VP16 FLuc, DT40 TDP1 no CPT, RORg inh, DT40 TDP1 CPT)
COCC(C)n1c(C)cc(C(=O)COc2ccc(N(C)S(=O)(=O)c3ccc(NC(C)=O)cc3)cc2)c1C (stereo unspecified)	DT40 TDP1 no CPT inconclusive, DT40 TDP1 CPT inconclusive (no result: Gal4-VP16 FLuc, RORg inh)
CCn1ncc([C@@H]2C[C@H]3CN(Cc4ccccc4C)C(=O)[C@]34CCCN24)c1C	none
O=C(C1CCCCC1)N1CCC(CO)(Cc2ccccc2Cl)CC1	IL1B secr inh inconclusive, DT40 TDP1 no CPT 21µM, RORg inh inconclusive, DT40 TDP1 CPT inconclusive
O=C(NC1CCc2ccccc21)c1ccccn1 (stereo unspecified)	none (no result: IL1B secr inh, Gal4-VP16 FLuc, DT40 TDP1 no CPT, RORg inh, DT40 TDP1 CPT)
O=C1/C(=C/c2ccc(F)cc2)C(c2ccccc2)Oc2ccccc21 (stereo unspecified)	none (no result: IL1B secr inh, Gal4-VP16 FLuc, DT40 TDP1 no CPT, RORg inh, DT40 TDP1 CPT)
COc1ccccc1N1CCN(S(=O)(=O)c2c(C)sc3ncn(CC(=O)Nc4ccc(C(C)C)cc4)c(=O)c23)CC1	DT40 TDP1 no CPT inconclusive, DT40 TDP1 CPT inconclusive (no result: IL1B secr inh, Gal4-VP16 FLuc, RORg inh)
COc1ccc(C)cc1NC(=O)C1CCCN(c2ncnc3onc(-c4ccc(F)cc4)c23)C1 (stereo unspecified)	none (no result: IL1B secr inh, Gal4-VP16 FLuc, DT40 TDP1 no CPT, RORg inh, DT40 TDP1 CPT)
O=C(CS(=O)(=O)Cc1ccccc1)Nc1cc(F)cc(F)c1	none (no result: IL1B secr inh, Gal4-VP16 FLuc, DT40 TDP1 no CPT, RORg inh, DT40 TDP1 CPT)
CC(=O)Nc1ccc(NC(=O)C2(C)Cc3c(-c4cccc(C(N)=O)c4)ccnc3O2)cc1 (stereo unspecified)	none (no result: Gal4-VP16 FLuc, RORg inh)
COCCn1c(COc2ccc(C(C)(C)c3ccccc3)cc2)n[nH]c1=S	none (no result: IL1B secr inh, Gal4-VP16 FLuc, DT40 TDP1 no CPT, RORg inh, DT40 TDP1 CPT)
FC(F)(F)c1cccc(Cc2noc(CN(Cc3ccccn3)CC3CCCO3)n2)c1 (stereo unspecified)	DT40 TDP1 no CPT 20.6µM, DT40 TDP1 CPT 20.6µM
COc1cccc(N2CCN(c3nc(-c4ccccc4C)cc(=O)[nH]3)CC2)c1	IL1B secr inh -73, DT40 TDP1 no CPT inconclusive
Cc1ccc(CN2CCN(/N=C/c3cc(Br)cc(Br)c3O)CC2)cc1	DT40 TDP1 no CPT 21µM, RORg inh inconclusive, DT40 TDP1 CPT inconclusive
N#C/C(C(N)=O)=c1/ccc2c(c1)N1C3=C(CCCC3)CC3CCCCC31N=2 (stereo unspecified)	IL1B secr inh -102, Gal4-VP16 FLuc inconclusive, DT40 TDP1 no CPT 13µM, DT40 TDP1 CPT 15µM
Cc1cc(C)c(NC(=O)CN2C(=O)NC3(CCCc4ccccc43)C2=O)c(Cl)c1 (stereo unspecified)	DT40 TDP1 no CPT 18µM, DT40 TDP1 CPT inconclusive (no result: Gal4-VP16 FLuc, RORg inh)
OCc1ccccc1OCCCOc1cccc2cccnc12	none
C[C@H]1C(=O)N(c2ccccc2)[C@@H]1c1ccccc1	none (no result: Gal4-VP16 FLuc, RORg inh)
COc1ccc(CNCc2ccco2)cc1OC	none (no result: IL1B secr inh, Gal4-VP16 FLuc, DT40 TDP1 no CPT, RORg inh, DT40 TDP1 CPT)
CC(CCc1ccccc1)NC(=O)c1nnc(Cc2ccc(Cl)cc2)o1 (stereo unspecified)	IL1B secr inh -59.0, DT40 TDP1 no CPT inconclusive, DT40 TDP1 CPT 29.1µM
CC(=O)c1cccc(NC(=O)CCc2nc3sc4c(c3c(=O)[nH]2)CCCC4)c1	DT40 TDP1 no CPT 13µM, DT40 TDP1 CPT inconclusive (no result: Gal4-VP16 FLuc, RORg inh)

Screening results: PubChem, National Center for Advancing Translational Sciences (NCATS)
